CYP2C9 inh: blockers of cytochrome P450 2C9 activity – biochemical, luminescence, ADME assay, primary screen. P11712. CYP2C9 Supersomes, luciferin-H conversion. inhibition, % at 5 µM. actives 20% (n = 96,000);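 active = blocking of liver enzyme CYP2C9 beyond about 50% at 5 µM, limit read from the data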
Target sequence (P11712 whole entry, looked up): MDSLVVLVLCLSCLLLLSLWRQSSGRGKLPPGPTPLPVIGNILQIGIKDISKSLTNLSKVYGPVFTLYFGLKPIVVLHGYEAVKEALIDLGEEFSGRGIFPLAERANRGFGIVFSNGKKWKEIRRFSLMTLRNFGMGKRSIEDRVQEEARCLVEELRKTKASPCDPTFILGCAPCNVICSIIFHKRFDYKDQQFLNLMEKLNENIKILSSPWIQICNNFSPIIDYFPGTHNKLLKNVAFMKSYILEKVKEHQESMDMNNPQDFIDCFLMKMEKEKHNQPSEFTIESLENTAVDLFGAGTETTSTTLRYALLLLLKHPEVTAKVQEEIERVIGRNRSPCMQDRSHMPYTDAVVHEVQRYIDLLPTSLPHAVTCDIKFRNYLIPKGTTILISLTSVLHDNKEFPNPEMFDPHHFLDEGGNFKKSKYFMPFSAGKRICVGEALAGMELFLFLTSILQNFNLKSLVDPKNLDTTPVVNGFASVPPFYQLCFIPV
CYP2C9 activ: human CYP2C9 activators, primary screen, biochemical, luminescence. Cytochrome P450 2C9 (Homo sapiens), P11712. recombinant CYP2C9, luciferin-H conversion; hits give high values; factor 1 = untreated enzyme, 0 = blocked. activation factor at 5 µM. actives 1.4% (n = 96,000);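 active = activation factor of 2 or more for CYP2C9 at a 5 µM dose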;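 also: 0 = sulfaphenazole-blocked wells and 1 = vehicle-only wells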
CYP2C19 inh: blockers of cytochrome P450 2C19 activity – biochemical, luminescence, ADME assay, primary screen. inhibition, % at 5 µM. P33261. actives 21% (n = 96,000). AID 778, 2007. CYP2C19 Supersomes, luciferin-H EGE luminescence, 30 min;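 active = CYP2C19 inhibition above a set limit at 5 µM in the primary screen, cut at about 50% in these data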;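 also: plate controls were negative control wells for no effect and 2.5 mM tranylcypromine positive control for full effect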
CYP2C19 activ: human CYP2C19 activators, primary screen, biochemical, luminescence | recombinant CYP2C19, luciferin-H EGE luminescence; hits give high values; 0 = fully inhibited enzyme, 1 = untreated enzyme | activation factor at 5 µM | 96,000 tested, under 10 active | AID 1025, 2008;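 active = activation factor of at least 2 at 5 µM in the primary screen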;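 also: 0 = wells with 2.5 mM tranylcypromine and 1 = vehicle-only wells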
sEH act: soluble epoxide hydrolase activators, primary screen, biochemical, human sEH. Bifunctional epoxide hydrolase 2 (Homo sapiens), P34913. purified human sEH enzymatic activity, activator screen. activation, % at 2 µM. actives 0.04% (n = 91,000). AID 717, 2007; in the data active = activation above about 37%
sEH inh: soluble epoxide hydrolase inhibitors, primary screen, biochemical, human sEH | actives 0.34% (n = 91,000) | Bifunctional epoxide hydrolase 2 (Homo sapiens), P34913 | AID 707, 2007 | recombinant human sEH enzymatic activity assay | inhibition, % at 2 µM; in the data active = inhibition above about 80%
* marks the source's active call; other numbers are inactive results; x = no result given. Shown are actives, neighbours in structure and some others; about 27% of the full set was active somewhere.

SMILES | CYP2C9 inh | CYP2C9 activ | CYP2C19 inh | CYP2C19 activ | sEH act | sEH inh
CSc1nc2c(c(=O)[nH]1)C(c1ccncc1)C(C(=O)OC(C)C)=C(C)N2 (stereo not drawn) | 47 | 0.5 | 89* | 0.1 | 5 | -6
CCc1ccc2c(c1)/C(=N/N(C)C(=S)NC)C(=O)N2 | 11 | 0.9 | 52* | 0.5 | 15 | -11
Cn1cc(S(=O)(=O)N2CCN(c3cccc(C(F)(F)F)c3)CC2)c(=O)n(C)c1=O | -46 | 1.5 | 27 | 0.7 | 2 | -2
COc1ccc(OC)c(CCNC(=O)CC2Oc3ccc(C)cc3NC2=O)c1 (stereo not drawn) | 16 | 0.8 | 21 | 0.8 | x | x
O=C(Nc1ccc2c(c1)OCO2)N1CCN(C(=O)C2CCCO2)CC1 (stereo not drawn) | x | x | x | x | 4 | -3
CCOC(=O)NC(O)C(=O)c1cccs1 (stereo not drawn) | -9 | 1.1 | -9 | 1.1 | x | x
COc1cc(C)c(C(C)C)cc1S(=O)(=O)n1cnc(C)c1 | -8 | 1.1 | 17 | 0.8 | x | x
COCc1n[nH]c(=S)n1-c1ccccc1 | 4 | 1 | 12 | 0.9 | -6 | 0
COC(=O)c1ccccc1NC(=O)CN1C(=O)C2CCCN2c2ncc(Cl)cc21 (stereo not drawn) | 67* | 0.3 | 48 | 0.5 | -2 | 7
Cc1ccccc1C1NS(=O)(=O)N=C1N (stereo not drawn) | 12 | 0.9 | 1 | 1 | -7 | 7
Cc1ccc2c(c1)cc(CN(Cc1cccnc1)C(=O)NCc1ccccc1)c1nnnn12 | 65* | 0.3 | 90* | 0.1 | 3 | 0
Cc1ccc(-c2ccc(/C=N/n3cnnc3)o2)cc1Cl | 61* | 0.4 | 64* | 0.4 | -2 | 3
O=C(CCCCn1c(=S)[nH]c2ccsc2c1=O)NCc1ccco1 | 67* | 0.3 | 33 | 0.7 | 2 | 0
CCOC(=O)c1c(C)nc(-c2ccccc2)nc1N | 67* | 0.3 | 82* | 0.2 | -11 | 9
C/C(Nc1ccccc1)=C(/C#N)C(N)=O | -17 | 1.2 | -7 | 1.1 | -5 | 5
O=C1CN(c2nc3ccccc3n3cnnc23)CC(=O)N1CCc1ccccc1 | 62* | 0.4 | 44 | 0.6 | 4 | -4
O=C(/C=C/c1ccccc1)NC(NC(=S)Nc1cccc(Cl)c1)C(Cl)(Cl)Cl (stereo not drawn) | 77* | 0.2 | 1 | 1 | -5 | 3
COC(=O)CSc1cc(SCC(=O)OC)c(C#N)c(SCC(=O)OC)c1 | 52* | 0.5 | 38 | 0.6 | x | x
O=S(=O)(c1ccc(N2CCN(CCO)CC2)nc1)N1CCCCC1 | x | x | x | x | 6 | -6
COc1ccccc1NS(=O)(=O)c1cccc(C(=O)N/N=C(\C)c2ccc(-n3ccnc3)cc2)c1 | 99* | 0 | 100* | 0 | -82 | 82*
COc1ccc(OC(=O)c2ccncc2)cc1 | 57* | 0.4 | 77* | 0.2 | -12 | 14
CCOC(=O)N1CCN(C(=O)CN(c2cccc(C)c2)S(=O)(=O)c2ccc(C)cc2)CC1 | 74* | 0.3 | 72* | 0.3 | x | x
CC(C)(C)c1cc(/C=N/NC(=O)Cc2nc3ccccc3[nH]2)cc(C(C)(C)C)c1O | 99* | 0 | 93* | 0.1 | 14 | -16
O=C1c2cnc3nc(SCc4ccc(Cl)cc4)nn3c2CC2c3ccccc3CCN12 (stereo not drawn) | 51* | 0.5 | -4 | 1 | 11 | -14
N#C/C(C(=O)NCc1ccco1)=C1/SC(Cc2ccc(F)cc2)C(=O)N1c1ccccc1 (stereo not drawn) | -20 | 1.2 | -8 | 1.1 | x | x
SMILES | CYP2C9 inh | CYP2C9 activ | CYP2C19 inh | CYP2C19 activ | sEH act | sEH inh
Cc1csc(SCc2nc3sc4c(c3c(=O)[nH]2)CCC4)n1 | x | x | x | x | 1 | 1
C1CN(c2nc3nonc3n3nnnc23)CCO1 | 28 | 0.7 | 18 | 0.8 | -7 | 7
COc1cc(C(=O)N2CCC(NC(=O)C(Cc3ccc(C(C)C)cc3)NC(C)=O)CC2)cc(OC)c1OC (stereo not drawn) | 3 | 1 | 13 | 0.9 | -10 | 9
CCc1nnc(NC(=O)CSc2nnc(-c3ccccc3OC)n2-c2ccccc2)s1 | x | x | x | x | 2 | -6
O=C(CCn1c(=O)oc2ccccc21)N1CCN(c2ccccc2F)CC1 | 27 | 0.7 | 73* | 0.3 | x | x
CON(C)c1nc(Oc2ccc(=O)[nH]n2)nc(N(C)C)n1 | -15 | 1.1 | -18 | 1.2 | 4 | 0
COc1ccc(S(=O)(=O)NNC(=O)C2Cc3c(ccc4ccccc34)O2)cc1 (stereo not drawn) | 47 | 0.5 | 19 | 0.8 | 4 | -1
COc1ccc(/C=N/n2c(C)cc(C)c(C(N)=O)c2=O)cc1 | 0 | 1 | -1 | 1 | -11 | 8
N#Cc1nc(COc2ccccc2F)oc1NCCc1ccccc1 | 88* | 0.1 | 88* | 0.1 | x | x
O=C(CCC(=O)N(c1ccccc1)C(C(=O)NC1CCCC1)c1ccncc1)Nc1cccnc1 (stereo not drawn) | 46 | 0.5 | 70* | 0.3 | 15 | -16
COc1ccc(CCNc2oc(COc3ccc(F)cc3)nc2C#N)cc1 | 70* | 0.3 | 53* | 0.5 | -2 | 0
CC(=O)c1ccc(C(C)(C)c2ccc(C(C)=O)s2)s1 | 50* | 0.5 | 29 | 0.7 | 8 | -8
CC(=O)N1N=C(c2ccc(C)cc2)OC1c1ccc(C)cc1 (stereo not drawn) | 20 | 0.8 | 19 | 0.8 | -3 | 2
CCn1cc(C(=O)NC2CCc3ccccc32)c(=O)c2ccc(C)nc21 (stereo not drawn) | -6 | 1.1 | 24 | 0.8 | -79 | 79
CC(Oc1ccc(Cl)cc1Cl)C(=O)NCCCN1CCOCC1 (stereo not drawn) | -10 | 1.1 | 58* | 0.4 | x | x
COc1ccc(C2=Nn3c(nnc3-c3ccccc3)SC2)cc1OC | 30 | 0.7 | 72* | 0.3 | -17 | 19
CCCC(C)C(=O)Nc1cccc(NC(C)=O)c1 (stereo not drawn) | 10 | 0.9 | 0 | 1 | -2 | 3
CC(=O)Cc1ccccc1OC(=O)c1ccco1 | -1 | 1 | 5 | 1 | x | x
Cc1cc2nc(C)n3c4ccccc4nc3n2n1 | -12 | 1.1 | -13 | 1.1 | 18 | -17
O=C(NC(=S)Nc1nc(-c2ccc(Br)cc2)cs1)c1cccnc1 | 27 | 0.7 | -11 | 1.1 | 2 | -2
COc1ccccc1C(=O)Oc1cc(N)n(S(=O)(=O)c2ccc(C)cc2)n1 | 81* | 0.2 | 39 | 0.6 | -25 | 24
CN(C)c1ccc(NC(=O)CN2C(=O)CC(c3ccccc3)=Nc3ccccc32)cc1 | 72* | 0.3 | 6 | 0.9 | -15 | 16
COc1ccc(N(CC(=O)N/N=C/c2ccco2)S(=O)(=O)c2ccccc2)cc1 | 20 | 0.8 | 60* | 0.4 | 15 | -18
COc1ccc(CCNC(=O)CCSc2nc(-c3ccco3)cc(C(F)(F)F)n2)cc1 | 5 | 0.9 | 1 | 1 | -66 | 66

Assay outcomes as filed in PubChem.
